In the library only some 13% were active in any assay of this set; here they are far more common.
USP17 inh: blocks human USP17 ubiquitin-rhodamine cleavage; A8MUK1; purified USP17, Ub-rhodamine cleavage fluorescence, 3 h; inhibition, % at 50 µM; hit rate 6.5% among 47,000; AID 1645855
Target sequence (A8MUK1 whole entry, looked up): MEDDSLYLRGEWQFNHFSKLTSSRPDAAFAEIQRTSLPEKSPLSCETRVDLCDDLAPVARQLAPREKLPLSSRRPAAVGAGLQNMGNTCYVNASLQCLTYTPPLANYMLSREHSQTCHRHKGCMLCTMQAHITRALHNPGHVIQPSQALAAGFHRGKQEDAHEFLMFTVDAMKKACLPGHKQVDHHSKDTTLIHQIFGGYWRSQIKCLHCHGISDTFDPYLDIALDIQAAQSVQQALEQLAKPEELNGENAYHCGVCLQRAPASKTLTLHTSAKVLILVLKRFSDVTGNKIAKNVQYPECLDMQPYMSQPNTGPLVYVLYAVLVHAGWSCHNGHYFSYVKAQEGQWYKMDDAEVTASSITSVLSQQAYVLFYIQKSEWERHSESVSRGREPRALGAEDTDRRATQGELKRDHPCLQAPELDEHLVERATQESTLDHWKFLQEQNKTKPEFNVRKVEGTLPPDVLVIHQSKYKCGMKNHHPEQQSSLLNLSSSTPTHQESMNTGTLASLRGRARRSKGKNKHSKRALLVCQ
USP8 inh: inhibitors of human USP8 deubiquitinase; P40818; purified USP8, Ub-rhodamine cleavage fluorescence, 30 min; hit rate 4.2% among 47,000; inhibition, % at 20 µM
USP28 inh: inhibitors of human USP28 deubiquitinase. Q96RU2. purified USP28, Ub-rhodamine cleavage fluorescence, 30 min. inhibition, % at 25 µM. hit rate 3% among 47,000. AID 1645857
USP30 inh: human USP30 deubiquitinase inhibition; purified USP30, Ub-rhodamine cleavage fluorescence; inhibition, % at 25 µM; Q70CQ3; AID 1645860; hit rate 5.3% among 47,000
* hit, by the source's call; i = inactive; / = no result shown. Rule as the data show it: active = inhibition above about 30%; inactive = the rest.

SMILES	USP17 inh	USP8 inh	USP28 inh	USP30 inh
Cc1cccn2c(=O)cc(CN3CCCC3c3ccc4c(c3)OCCCO4)nc12 (stereo unspecified)	-3.1	-32.6	-0.1	-0.3
CCOC(=O)c1cc2c(=O)n3ccccc3nc2n(Cc2ccco2)c1=NC(=O)COc1ccc2ccccc2c1	-6.3	10.3	-29.6	-257.5
CC(OC(=O)c1c2c(nc3ccccc13)CCCCC2)C(=O)Nc1ccc2ccccc2c1 (stereo unspecified)	63.3*	34.8*	44.3*	27.3
O=C(COc1ccc(Cl)cc1)Nc1ccc2c(c1)CCC(=O)N2Cc1ccccc1	2.8	12.2	2.8	11.4
CN(C(=O)c1ccncc1)[C@H]1CC[C@@]2(C)C[C@H](c3ccccc3)C[C@](C)(O2)[C@@H]1O	11.1	20.2	80.8*	28.7
COc1ccc(CNC(=O)c2cc3ccccc3cc2OC)cc1OC	-10.0	-3.9	-8.9	-11.9
Cc1cc(N2CCC(NS(=O)(=O)Cc3ccccc3)C2=O)ccc1F (stereo unspecified)	21.6	-3.7	-5.0	-11.1
CC(=O)N1C[C@H](c2ccccc2)[C@H]2CN(C(=O)c3ccc(=O)[nH]c3)CC[C@H]21	7.3	8.1	14.7	30.3*
CCN(C)C1CN(C(=O)c2scnc2C)C2(CCCCC2)C1 (stereo unspecified)	-3.2	0.4	-8.1	-15.9
COc1ccc(C2=NC3(CCN(Cc4ccccc4F)CC3)NC2=O)cc1	-9.5	-94.0	-11.2	-14.5
O=C(NCc1ccc(Cl)cc1)Nc1cccc2ccccc12	67.9*	95.2*	8.4	34.6*
Cc1ccc(C(=O)Nc2cc3c4c(c2)CC(=O)N4CCC3)cc1	/	18.6	55.5*	-27.4
CC(=O)N1CCc2cc(S(=O)(=O)NC(Cc3ccccc3)C(=O)Nc3cccc(Cl)c3C)ccc21 (stereo unspecified)	36.3*	47.3*	70.3*	67.0*
COC(=O)c1ccc2c(c1)C(=O)c1ccccc1CO2	25.6	7.0	31.7*	23.8
O=C(c1cn(-c2cccc(F)c2)nn1)N1CCN(c2ccccc2)CC1	-9.8	0.6	-15.9	-139.6
O=C1COc2ccc(C(=O)c3ccccc3C(=O)NC3CC3)cc2N1	4.2	2.5	/	/
CCOC(=O)c1cnc2c(-c3ccc(OC)c(OC)c3)c[nH]n2c1=O	1.4	3.0	-4.7	1.0
CCCCN1CC(C(=O)Nc2ccc(C(=O)Nc3ccc(Cl)cc3)cc2)CC1=O (stereo unspecified)	20.7	13.5	18.2	63.6*
CCc1nc(-c2ccc(C)c(S(=O)(=O)NCC(C)c3ccccc3)c2)no1 (stereo unspecified)	-1.8	5.8	6.2	8.2
O=C(COc1ccccc1F)N1CCC(c2[nH]nc3nccnc23)CC1	5.9	-49.2	7.3	2.6
COc1ccc(/C=C/C(=O)N(Cc2cccc(Cl)c2)C2CCS(=O)(=O)C2)cc1 (stereo unspecified)	1.8	5.0	-2.8	0.7
COc1ccc(C(=O)OCC(=O)N2CCCc3ccccc32)cc1OC	-15.1	-7.6	-6.0	-16.1
O=S(=O)(NCc1ccc2c(c1)OCO2)c1ccc(-c2cc(C(F)(F)F)on2)s1	-7.2	2.2	0.1	2.5
CCOC(=O)Nc1ccc(N2CCn3c(nc4ccccc43)C2)cc1OC	-185.9	-233.2	-235.7	i
O=C(c1cn(-c2cccc(F)c2)nn1)N1CCc2ccccc2C1	55.1*	0.6	1.0	11.3
SMILES	USP17 inh	USP8 inh	USP28 inh	USP30 inh
Cc1cc(Sc2cccc(C(F)(F)F)c2)nc2ccc(Cl)cc12	14.1	2.5	13.3	22.7
COc1ccc(C(c2c(O)cc(C)n(Cc3ccccc3)c2=O)N2CCN(C)CC2)cc1 (stereo unspecified)	10.7	22.8	14.4	-0.3
Cc1ccc(NC(=O)Cc2nnc3c(-c4nc(C5CC5)no4)cccn23)cc1F	9.6	93.4*	-9.2	-21.5
Cc1ccc(C2C3=C(CC(c4ccc(Cl)cc4)CC3=O)Nc3ccccc3N2C(=O)c2ccccc2)cc1 (stereo unspecified)	27.6	-1.0	14.8	35.9*
COc1ccc(-c2nsc(NC(=O)Cc3cccc4ccccc34)n2)cc1OC	0.2	4.0	32.7*	-57.1
COc1ccc2c(c1)CCc1c-2n[nH]c1C(=O)NCCN1CCOCC1	9.9	0.6	4.5	3.2
Cn1c(=O)c2c(nc3n(CCCCO)c(-c4ccccc4)cn23)n(C)c1=O	0.5	-13.0	14.3	16.6
O=C(O)CC1(CC(=O)NCc2ccc(F)cc2)CCCCC1	11.0	21.6	8.8	21.2
Cc1ccc(C(=O)Nc2ncn(CC(=O)Nc3ccccc3F)n2)cc1	0.3	-20.9	9.8	9.1
O=C(Nc1cccc(S(=O)(=O)NC2=NCCC2)c1)c1cc(-c2ccccc2)nc2ccccc12	-5.2	0.6	-7.9	-17.0
C[C@]12C[C@@H](c3ccccc3)C[C@](CO)(CC[C@@H](NC(=O)c3ccccc3)[C@@H]1O)O2	-1.1	-9.2	-8.0	0.1
O=C1COc2ccc(C(=O)COC(=O)c3ccccc3O)cc2N1	36.1*	-2.6	-9.5	-33.9
Cc1ccc(C(=O)Nc2ccc3nccnc3c2)cc1	5.8	-0.9	58.5*	29.1
Cc1cc(C)cc(NC(=O)Cn2c(=O)n(Cc3ccncc3)c(=O)c3ncccc32)c1	-12.5	-4.5	-9.2	-32.2
COc1ccc2cc1Oc1cc(ccc1OC)C(O)C13SSC4(C(=O)N1C)C(O)C1=COC=CC(OC2=O)C1N4C3=O (stereo unspecified)	-32.5	-2.0	-9.9	73.1*
O=C(CCc1nnc2n(Cc3ccc(Cl)cc3)c(=O)c3ccccc3n12)N1CCN(c2ccccn2)CC1	51.6*	4.7	62.0*	83.4*
Cc1cc(C)n2cc(-c3sccc3Cl)c(C#N)c2n1	32.9*	-169.6	1.7	-75.3
COc1ccc(-c2csc(N)n2)c2ccccc12	24.0	83.1*	-11.4	-88.9
COc1ccccc1-c1cc(CNCCN)n(Cc2ccc3ccccc3c2)n1	-12.6	-104.3	30.4*	44.5*
Cc1cc(C(=O)N2CC(C(=O)Nc3cc(C(F)(F)F)ccc3Cl)C2)no1	41.0*	-36.6	15.5	70.5*
Cc1ccc2c(c1)[nH]c1c(N3CCc4ccccc4C3)ncnc12	42.9*	34.9*	6.5	-53.3
Cc1cccc(Nc2cc(C3CCCN(C(=O)c4cnc[nH]4)C3)ccn2)n1 (stereo unspecified)	-8.4	-20.1	-0.5	-2.1
c1cncc(-c2nc(Nc3ccc4c(c3)OCCO4)c3ccccc3n2)c1	42.0*	28.3	43.7*	52.8*
O=C(Cc1ccc2c(c1)OCO2)N1CCC2(CC1)CC(=O)N(CC1CC1)C2	1.6	0.0	11.0	17.1
Cn1nc(C(=O)N2CCC(c3ccccc3)C2)c2c1-c1ccsc1CC2 (stereo unspecified)	45.7*	73.5*	29.4	32.2*
Cn1nccc1-c1cccc(-c2noc(-c3ccccn3)n2)c1	7.5	5.4	-1.2	-5.4
CCCn1cc(-c2nc(-c3ccccn3)no2)c(=O)c2cc(F)ccc21	17.5	-6.9	0.3	1.2
Cc1cc(OCCOCCN2CCN(C)CC2)cc(C)c1Cl	0.0	-7.4	33.2*	4.6
CCn1cc(-c2nc(-c3ccccc3)no2)c(=O)c2cc(F)ccc21	67.3*	0.4	-1.5	11.2
COc1ccc(CNC(=O)Cn2c(=O)c3c(ncn3C3CCCC3)n(Cc3ccccc3)c2=O)cc1	42.8*	28.3	3.5	-5.1
